Screening results deposited in PubChem by National Center for Advancing Translational Sciences (NCATS).
TDP1 cell CPT: growth inhibition of DT40 Tdp1-/-;hTDP1 cells with camptothecin (screen for TDP1 inhibitors). chicken DT40 Tdp1-/-;hTDP1 cells + 20 nM CPT, ATP luminescence, 48 h. Potency, µM (highest dose often 46.2 µM), actives largely listed as inhibitors. actives 12% (n = 420,000). AID 686979; also: nearly all actives have a fitted effect of over 55% in size
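Chicken DT40 Tdp1-/- cells stably complemented with human TDP1 were seeded at 400 cells/well in medium containing 20 nM camptothecin, exposed to pin-transferred compounds, and grown at 37 °C for at least 48 hr. Viability was read as ATP luminescence.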
TDP1 block: TDP1 (human) enzyme inhibition. Potency, µM (doses to about 130 µM), usual class: inhibitors. actives 0.28% (n = 350,000). recombinant TDP1, AlphaScreen DNA substrate cleavage; also: nearly all actives have a fitted effect of over 40% in size
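Recombinant human Tdp1 (E. coli-expressed, 1 nM final) preincubated with compounds 15 min at room temperature, then 5'-biotin/3'-phosphotyrosine-FITC DNA substrate (15 nM final) added for 5 min. AlphaScreen beads (10 ug/ml final) added 10 min; cleavage lowers signal.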
VP16 counter: Gal4-VP16 reporter inhibition counter-screen | Drosophila S2 Gal4-VP16 UAS-luciferase, luminescence, 20 h | Potency, µM (top dose mostly 53.6 µM), hits mostly inhibitors | actives 3.5% (n = 310,000) | AID 2546;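 also: Gal4-VP16 expression switched on by copper sulfate through the metallothionein promoter; nearly all actives have a fitted effect of over 50% in size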
TDP1 cell noCPT: qHTS for Inhibitors of human tyrosyl-DNA phosphodiesterase 1 (TDP1): qHTS in cells in absence of CPT; AID 686978, 2013; DT40 Tdp1-/- hTDP1 cells, no CPT, ATP luminescence, 48 h; actives 15% (n = 420,000); Potency, µM (titrated, usually from 46.2 µM), usual class: inhibitors; also: nearly all actives have a fitted effect of over 55% in size
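Chicken DT40 Tdp1-/- cells complemented with human TDP1, screened without camptothecin (DMSO vehicle only), 400 cells/well. Compounds pin-transferred, cells incubated at 37 °C for at least 48 hr. Growth read as ATP-dependent luminescence (CellTiter-Glo, 30 min at RT).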
RORgamma inh: inhibitors of mouse ROR gamma transcriptional activity; P51450; Potency, µM (highest dose often 53.6 µM), most hits filed as inhibitors; Drosophila S2 Gal4-RORgamma UAS-luciferase reporter, 20 h; actives 5.4% (n = 310,000); also: nearly all actives have a fitted effect of over 60% in size
Target sequence (P51450 whole entry, looked up, the tested form may be a part): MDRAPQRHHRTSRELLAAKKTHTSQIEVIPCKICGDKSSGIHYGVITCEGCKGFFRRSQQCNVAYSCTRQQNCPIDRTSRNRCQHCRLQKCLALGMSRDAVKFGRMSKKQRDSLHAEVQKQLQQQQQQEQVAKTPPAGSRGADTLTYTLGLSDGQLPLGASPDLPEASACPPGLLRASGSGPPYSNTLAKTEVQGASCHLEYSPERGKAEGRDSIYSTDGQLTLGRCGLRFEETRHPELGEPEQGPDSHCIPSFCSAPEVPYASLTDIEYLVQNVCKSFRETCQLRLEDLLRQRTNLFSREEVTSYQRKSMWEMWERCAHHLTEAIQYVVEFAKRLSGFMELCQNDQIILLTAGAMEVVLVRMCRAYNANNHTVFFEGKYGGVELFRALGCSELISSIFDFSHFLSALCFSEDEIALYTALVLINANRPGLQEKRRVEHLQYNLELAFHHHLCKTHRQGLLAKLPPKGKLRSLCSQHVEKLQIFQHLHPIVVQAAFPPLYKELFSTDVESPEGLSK
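Luciferase reporter read in Schneider cells carrying Gal4-RORγ (mouse) and UAS-Photinus luciferase; cells given compound 1 h before 700 uM copper sulfate induction, then incubated 20 h at ambient temperature.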
Each line names hits and unclear results; the compound was inactive in the other large screens; ! = not confirmed by another sample. Shown are actives, neighbours in structure and some others; about 19% of the full set was active somewhere. Calls follow the shape of the dose curve; as a rule, active = well fitted curve in the direction sought with a large enough effect; inconclusive = small, poorly fitted or top-dose-only effect, or another doubt; inactive = no such curve, though single readings can be large; an effect the other way counts as inactive or inconclusive.

COc1ccc(NC(=O)COc2ccc(C)nc2[N+](=O)[O-])cc1S(N)(=O)=O	TDP1 cell CPT 9.2µM, TDP1 cell noCPT inconclusive (no result: VP16 counter, RORgamma inh)
CCCCC[C@H](O)/C=C/[C@H]1C(=O)C=C[C@@H]1C/C=C\CCCC(=O)O	none
COc1ccc(OC)c(NC(=O)c2ccc(-c3nc(CSc4ccccc4)c(C)o3)cc2)c1	TDP1 cell CPT 21µM, TDP1 cell noCPT 21µM (no result: VP16 counter, RORgamma inh)
CC(=O)N1c2ccccc2[C@@H](C)[C@@H]1C	none (no result: VP16 counter, RORgamma inh)
COc1ccc2nc(NC(=O)c3ccoc3C)sc2c1	TDP1 cell CPT inconclusive, VP16 counter inconclusive, TDP1 cell noCPT inconclusive, RORgamma inh inconclusive
O=C(NC1(C(=O)O)CCCC1)C(Cl)Cl	none (no result: TDP1 block, VP16 counter, RORgamma inh)
O=C(CCCCn1c(=O)c2ccccc2n(CC(=O)Nc2ccc(F)cc2)c1=O)NCc1ccco1	TDP1 cell CPT 9.2µM, TDP1 cell noCPT inconclusive
Cc1cc(C(=O)NCc2ccccc2)c(=O)[nH]c1C	none
COc1ccc(Cc2c(-c3ccco3)nc3c(C)cc(Br)cn23)c(C)c1	TDP1 cell CPT 2.9µM, TDP1 cell noCPT 2.3µM (no result: TDP1 block, VP16 counter, RORgamma inh)
O=C(N[C@H]1C/C=C\C[C@@H](CC(=O)N(CCO)Cc2ccccc2)C(=O)NC[C@H](c2ccccc2)OC1=O)OCC1c2ccccc2-c2ccccc21	TDP1 cell CPT 3.7µM, TDP1 cell noCPT 4.1µM (no result: VP16 counter, RORgamma inh)
CCOC(=O)C1(Cc2ccccc2)CCN(Cc2cccc(OC)c2O)CC1	TDP1 cell CPT inconclusive, TDP1 cell noCPT inconclusive
CCOC(=O)/C=C/C(=O)OCC(=O)N1CCN(C(=O)c2ccco2)CC1	TDP1 cell CPT 7.3µM, VP16 counter inconclusive, TDP1 cell noCPT 15µM, RORgamma inh 11µM
Cc1ccccc1-c1nc(CN2CCC(C(=O)NCCCN3CCCC(C)C3)CC2)c(C)o1 (stereo not given)	TDP1 cell CPT inconclusive, TDP1 cell noCPT inconclusive
Cc1cc(C)nc(SCC(=O)Nc2ncc(Cc3ccc(Cl)c(Cl)c3)s2)n1	TDP1 cell CPT inconclusive, TDP1 cell noCPT inconclusive
OC(CNC1CCCCCC1)COc1cccc2ccccc12 (stereo not given)	TDP1 cell CPT 16µM, TDP1 cell noCPT 13µM (no result: TDP1 block)
COc1ccc(OC)c(CCNC(=O)c2ccc3c(c2)N(Cc2ccc(C)cc2)CCS3)c1	TDP1 cell CPT inconclusive, TDP1 cell noCPT 23µM (no result: VP16 counter, RORgamma inh)
Cc1cc(SCC(=O)c2cc3ccccc3o2)nc2ccccc12	VP16 counter inconclusive, RORgamma inh 11µM
CC(C)(C)c1cc(NCc2ccccn2)n2ncc(-c3ccccc3)c2n1	TDP1 cell CPT 2.6µM, VP16 counter 1.4µM, TDP1 cell noCPT 4.6µM, RORgamma inh 0.45µM
O=C(Nc1cccc(S(=O)(=O)N2CCCCC2)c1)[C@@H]1CCCN1S(=O)(=O)c1ccccc1C(F)(F)F	TDP1 cell CPT inconclusive, TDP1 cell noCPT 23µM (no result: TDP1 block, VP16 counter, RORgamma inh)
CN(Cc1ccc(Cl)cc1Cl)C(=O)C1CSC2(C)CCC(=O)N12 (stereo not given)	TDP1 cell CPT 13µM, TDP1 cell noCPT 16µM (no result: TDP1 block, VP16 counter, RORgamma inh)
O=C1NC(Cc2ccc(O)cc2)c2nc3cc(F)c(F)cc3c(=O)n2-c2ncccc21 (stereo not given)	none (no result: TDP1 block, VP16 counter, RORgamma inh)
CCN1CCN(S(=O)(=O)c2ccc(C(=O)Nc3sc4c(c3C(N)=O)CCN(CC)C4)cc2)CC1	TDP1 cell CPT inconclusive
Cc1ccc(-n2c(Cc3ccccc3)nnc2SCc2nc(-c3cccs3)no2)cc1	TDP1 cell CPT inconclusive, TDP1 cell noCPT inconclusive (no result: VP16 counter, RORgamma inh)
CNS(=O)(=O)c1cccc(C(=O)NCC(c2cccs2)N(C)C)c1 (stereo not given)	none
Cn1cnnc1SCC(=O)c1cccc([N+](=O)[O-])c1	none
O=C(NN=Cc1ccccc1Cl)c1ccc(-n2cnnn2)cc1	none (no result: VP16 counter, RORgamma inh)
Cc1ccc(-c2nnc(NC(=O)CCS(=O)(=O)c3ccc(F)cc3)o2)c(C)c1	none (no result: VP16 counter, RORgamma inh)
O=C(O)c1ccccc1NS(=O)(=O)c1ccc(N/N=C/c2ccc(O)c(O)c2)c([N+](=O)[O-])c1	none (no result: TDP1 block, VP16 counter, RORgamma inh)
O=C(NCc1ccc(Cl)c(Cl)c1)c1cc(C2CCCCN2C(=O)c2ccccc2)on1 (stereo not given)	TDP1 cell CPT 18µM, TDP1 cell noCPT 13µM (no result: TDP1 block, VP16 counter, RORgamma inh)
O=C(CSc1nnc(-c2ccco2)o1)N1CCN(c2ccccc2)CC1	none
O=C(CCCCn1c(=O)c2ccccc2n(Cc2ccc(F)cc2Cl)c1=O)NCc1ccco1	TDP1 cell CPT 18µM, TDP1 cell noCPT 15µM
CCCCN1CN(S(=O)(=O)c2cccs2)c2nc3ccccc3nc21	VP16 counter inconclusive, RORgamma inh inconclusive (no result: TDP1 cell CPT, TDP1 cell noCPT)
CCC(NC(=S)NCc1ccc(F)cc1)c1ccccc1 (stereo not given)	TDP1 cell CPT inconclusive, VP16 counter 3.2µM, TDP1 cell noCPT inconclusive, RORgamma inh 3.5µM
CCNC(=S)/N=C(/Nc1ccc(OC)cc1)Nc1nc(C)cc(C)n1	TDP1 cell CPT 23µM, VP16 counter inconclusive, TDP1 cell noCPT 21µM, RORgamma inh 1.8µM
CCOC(=O)c1c(NC(=S)NC)sc2c1CC(C)(C)SC2	VP16 counter 0.89µM, RORgamma inh 0.4µM
COCCOC(=O)C1=C(C)NC(=O)NC1c1cccc(F)c1 (stereo not given)	none
Cc1nc(N)nc(Nc2ccc(Cl)cc2)c1Br	TDP1 cell CPT inconclusive
CCN1C(=O)[C@H]2[C@@H](c3ccc(Cl)cc3)N3C(=O)CN(CCOC)C(=O)[C@@]3(C)[C@H]2C1=O	none (no result: TDP1 block)
Cc1nc2oc3ccc(Cl)cc3c(=O)c2cc1C(=O)O	VP16 counter inconclusive (no result: TDP1 block)
CC(OC(=O)C1=Cc2ccccc2OC1)C(=O)NC1CCCC1 (stereo not given)	TDP1 cell noCPT inconclusive
CCc1ccc(NC(=O)CSc2nccn2-c2cccc(C)c2C)cc1	TDP1 cell CPT 23.1µM, TDP1 cell noCPT 20.6µM (no result: VP16 counter, RORgamma inh)
O=C1CN2NC(=S)N(c3ccc(Cl)cc3)C2=CN1c1ccc(Cl)cc1	none
CC1CCN(c2nc3ccccc3nc2C(C#N)C(=O)OC2CCCCC2)CC1 (stereo not given)	TDP1 cell CPT 16.4µM, TDP1 cell noCPT inconclusive, RORgamma inh inconclusive
COc1cc(OC)c2c(=O)c(O)c(-c3ccc(OC)c(OC)c3)oc2c1	TDP1 cell CPT inconclusive, VP16 counter inconclusive, TDP1 cell noCPT inconclusive, RORgamma inh 2.8µM
